Source: PubChem BioAssay
For part of these data: Entries with a potency or affinity are not part of this list. Activity calls are given as the source filed them.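 Rule for the calls, unless noted: active = compound raising the membrane signal above positive-control mean plus 3 SD in both repeats, and a primary screen hit; inactive = the rest.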

Columns and labels:
[1] = tested on: TRPC4 beta (transient receptor potential cation channel C4), mouse; assay: TRPC4 cation channel opening, retest – cell-based, Fluo4 calcium, HEK293 TRPC4beta/mu-opioid, duplicates, 10 µM, confirmation (AID 2426;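 active = fluorescence ratio normalized to control raised more than 50% in primary screen plus both repeat runs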;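 for activation: percent rise of integrated ratio over buffer wells lacking compound which define 0%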); conditions: Fluo4 calcium fluorescence, at 10 µM; hits give high values
[2] = tested on: transient receptor potential cation channel C4 beta (TRPC4), mouse; assay: TRPC4 cation channel opening, second retest – cell-based, second round, Fluo4, HEK293 TRPC4beta/mu-opioid, 1 µM, confirmation (AID 2461;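 active = primary screen active and over 50% activation in each of two duplicate runs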;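 for activation: 0% = wells without test compound as baseline of integrated fluorescence ratio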); conditions: Fluo4 calcium fluorescence, at 1 µM; hits give high values
[3] = tested on: TRPC4 (transient receptor potential cation channel C4 beta), mouse; assay: potentiation of DAMGO EC20 TRPC4 response – cell-based, second round, Fluo-4, HEK293 TRPC4beta/mu-opioid, 1 µM, confirmation (AID 2554;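 active = primary screen hit whose fluorescence ratio, in both repeats, exceeds the weak agonist control mean by 3 SD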); conditions: DAMGO EC20, Fluo-4 calcium flux, at 1 µM; hits give high values
[4] = tested on: TRPC4 beta (transient receptor potential cation channel C4), mouse; assay: potentiation of DAMGO EC20 TRPC4 response – cell-based, Fluo-4, HEK293 TRPC4beta/mu-opioid, confirmation (AID 2555;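 active = primary screen hit whose calcium fluorescence ratio, in both repeats, exceeds the weak agonist control mean by 3 SD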); conditions: DAMGO EC20, Fluo-4 calcium flux, at 10 µM; hits give high values
[5] = target: Short transient receptor potential channel 4 (Mus musculus) (UniProt Q9QUQ5); assay: blockers of DAMGO-evoked TRPC4 calcium flux – cell-based, Fluo4, HEK293 TRPC4beta/mu-opioid, confirmation (AID 2636;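 active = calcium signal cut by more than 3 SD below the full-agonist control yet still positive, in both repeats and the earlier primary screen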); conditions: at 10 µM; hits give high values
Sequence of Short transient receptor potential channel 4 (Mus musculus) (Q9QUQ5 whole entry, looked up): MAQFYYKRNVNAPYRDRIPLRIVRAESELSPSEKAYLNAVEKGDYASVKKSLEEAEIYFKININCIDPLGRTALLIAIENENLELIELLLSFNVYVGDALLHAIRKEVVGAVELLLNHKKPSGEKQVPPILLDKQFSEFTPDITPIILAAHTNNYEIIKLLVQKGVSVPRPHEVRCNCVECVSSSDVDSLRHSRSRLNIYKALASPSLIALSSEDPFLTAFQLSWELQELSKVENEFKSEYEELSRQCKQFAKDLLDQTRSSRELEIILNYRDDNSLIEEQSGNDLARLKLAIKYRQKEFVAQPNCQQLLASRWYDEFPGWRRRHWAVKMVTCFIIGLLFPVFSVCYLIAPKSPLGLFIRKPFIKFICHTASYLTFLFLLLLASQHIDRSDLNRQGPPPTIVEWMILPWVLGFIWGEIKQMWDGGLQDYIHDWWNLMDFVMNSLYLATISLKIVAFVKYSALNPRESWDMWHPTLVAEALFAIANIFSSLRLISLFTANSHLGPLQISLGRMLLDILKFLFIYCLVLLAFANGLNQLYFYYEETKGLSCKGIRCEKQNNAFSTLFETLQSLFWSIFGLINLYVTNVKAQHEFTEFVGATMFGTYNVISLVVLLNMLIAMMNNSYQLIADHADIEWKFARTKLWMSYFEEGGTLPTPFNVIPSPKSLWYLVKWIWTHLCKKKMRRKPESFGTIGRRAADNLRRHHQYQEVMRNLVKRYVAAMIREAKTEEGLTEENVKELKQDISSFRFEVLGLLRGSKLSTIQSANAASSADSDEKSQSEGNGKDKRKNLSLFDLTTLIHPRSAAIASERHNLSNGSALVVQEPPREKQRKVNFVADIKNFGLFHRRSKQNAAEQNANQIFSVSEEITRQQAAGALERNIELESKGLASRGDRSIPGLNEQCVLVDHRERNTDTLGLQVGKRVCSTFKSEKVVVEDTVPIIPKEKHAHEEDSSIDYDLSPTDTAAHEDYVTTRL

[6] = target: Short transient receptor potential channel 4 (Mus musculus) (UniProt Q9QUQ5); assay: blockers of DAMGO-evoked TRPC4 calcium flux – cell-based, second round, Fluo4, HEK293 TRPC4beta/mu-opioid, 1 µM, confirmation (AID 2637;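 active = calcium signal ratio cut to more than 3 SD under the fully stimulated control mean yet still positive, in both repeats and the primary screen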); conditions: at 1 µM; hits give high values
[7] = target: Short transient receptor potential channel 4 (Mus musculus) (UniProt Q9QUQ5); assay: potentiation of DAMGO-evoked TRPC4 calcium signal – cell-based, HEK293 TRPC4/mu-opioid, Fluo-4 calcium, EC20 DAMGO, dose response (AID 434941;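 active = earlier screen potentiator hit that boosts the TRPC4 ion channel at some dose, with a dose response; inactive = no potentiation, no dose response, or not a prior hit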;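 note: calcium entry triggered by an EC20 dose of DAMGO at the co-expressed mu-opioid receptor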)
[8] = target: Short transient receptor potential channel 4 (Mus musculus) (UniProt Q9QUQ5); assay: block of DAMGO-driven TRPC4 calcium entry – cell-based, HEK293 TRPC4/mu-opioid, Fluo-4 calcium, dose response (AID 434942;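 active = primary screen inhibitor hit that blocks the TRPC4 channel at some tested dose, yielding a dose curve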)
[9] = target: Short transient receptor potential channel 6 (Mus musculus) (UniProt Q61143); assay: TRPC6 blockade by TRPC4 inhibitor hits – cell-based, HEK293, membrane potential dye, duplicate, selectivity assay for TRPC4 inhibitor project, confirmation (AID 434948;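 active = active in primary screen and both duplicates, each dropping signal beyond three positive-control SD with fluorescence still positive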); conditions: HEK293 TRPC6, membrane potential dye fluorescence, at 10 µM, stimulated with maximal-effect acetylcholine; hits give high values
Sequence of Short transient receptor potential channel 6 (Mus musculus) (Q61143 whole entry, looked up): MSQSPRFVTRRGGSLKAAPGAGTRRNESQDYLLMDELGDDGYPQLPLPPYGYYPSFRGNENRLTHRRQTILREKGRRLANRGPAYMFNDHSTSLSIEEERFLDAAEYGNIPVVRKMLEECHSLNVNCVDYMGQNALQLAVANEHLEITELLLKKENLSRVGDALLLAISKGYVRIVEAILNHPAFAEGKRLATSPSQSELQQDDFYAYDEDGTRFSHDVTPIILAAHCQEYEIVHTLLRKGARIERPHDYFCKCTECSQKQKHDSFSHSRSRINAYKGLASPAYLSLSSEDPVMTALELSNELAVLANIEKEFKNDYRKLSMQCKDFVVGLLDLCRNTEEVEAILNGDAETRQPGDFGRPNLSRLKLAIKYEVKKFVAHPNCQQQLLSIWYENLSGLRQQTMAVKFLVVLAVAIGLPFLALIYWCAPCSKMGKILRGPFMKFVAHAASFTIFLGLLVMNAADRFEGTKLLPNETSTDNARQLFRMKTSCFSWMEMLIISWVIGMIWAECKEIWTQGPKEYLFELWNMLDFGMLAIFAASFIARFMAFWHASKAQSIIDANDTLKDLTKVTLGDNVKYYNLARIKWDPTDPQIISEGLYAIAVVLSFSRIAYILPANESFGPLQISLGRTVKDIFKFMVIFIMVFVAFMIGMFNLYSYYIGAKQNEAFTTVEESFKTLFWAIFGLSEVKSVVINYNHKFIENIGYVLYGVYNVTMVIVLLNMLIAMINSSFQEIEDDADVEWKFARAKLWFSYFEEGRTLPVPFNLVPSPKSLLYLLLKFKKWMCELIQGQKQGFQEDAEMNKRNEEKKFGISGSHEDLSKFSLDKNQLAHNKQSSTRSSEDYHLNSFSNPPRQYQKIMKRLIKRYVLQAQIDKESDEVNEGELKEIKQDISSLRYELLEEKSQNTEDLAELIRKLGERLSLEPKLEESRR

[10] = target: Short transient receptor potential channel 6 (Mus musculus) (UniProt Q61143); assay: TRPC6 opening by TRPC4 activator hits – cell-based, HEK293, membrane potential dye, duplicate, selectivity assay for TRPC4 activator project, confirmation (AID 434950;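 active = membrane potential signal rise above negative control mean plus 3 SD in both duplicates, also active in the earlier TRPC4 screen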;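 for activation: 0% = buffer only wells and 100% = acetylcholine maximal-effect wells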); conditions: HEK293 TRPC6, membrane potential fluorescence, at 10 µM; activation: hits give high values; outcome: activation
[11] = target: Short transient receptor potential channel 6 (Mus musculus) (UniProt Q61143); assay: positive modulators of mouse TRPC6 channel – HEK293 cells, membrane potential dye, duplicate, selectivity assay for TRPC4 potentiator project, confirmation (AID 434952); conditions: HEK293 TRPC6, membrane potential dye fluorescence, at 10 µM, maximal acetylcholine added after compound; hits give high values
[12] = target: Short transient receptor potential channel 4 (Mus musculus) (UniProt Q9QUQ5); assay: calcium flux activators in TRPC4/5HT1a cells, counter-screen for TRPC4 activator project, cell-based, second counter screen, HEK293 TRPC4/5HT1a, Fluo-4 (AID 434977;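 active = calcium signal rise above buffer-control mean plus 5 SD in both duplicates, and also a hit in the primary screen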;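 for activation: plate controls were assay buffer for no effect and maximal serotonin response for full effect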); conditions: Fluo-4 calcium flux, at 10 µM; hits give high values
[13] = serotonin-gated TRPC4 signal block – cell-based, second counter screen, HEK293 TRPC4/5HT1a, Fluo-4, counter-screen for TRPC4 inhibitor project, confirmation (AID 434978;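 active = primary screen active whose calcium signal fell more than 3 SD beyond the full-serotonin control mean in both duplicate plates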;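 note: serotonin given first at submaximal then at maximal dose after compound preincubation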); conditions: Fluo-4 calcium flux, at 10 µM, serotonin added to trigger calcium flux; hits give high values
[14] = tested on: TRPC4 (mouse), co-expressed with 5HT1a in HEK293; assay: enhancement of serotonin-evoked TRPC4 response – cell-based, second counter screen, HEK293 TRPC4/5HT1a, Fluo-4, counter-screen for TRPC4 potentiator project, confirmation (AID 434979;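 active = signal rise over 3 SD above mean of control wells given weak agonist, in both repeats and first screen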); conditions: Fluo-4 calcium flux, at 10 µM, serotonin added at its EC20 dose; hits give high values
[15] = nonspecific calcium rise without TRPC4 – cell-based, HEK293 mu-opioid receptor line, counter-screen for TRPC4 activator project, confirmation (AID 449723;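 active = hit in primary screen, with calcium signal over 5 SD above buffer well mean in both duplicates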;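 note: counter screen cells carry the mu-opioid receptor alone and lack TRPC4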); conditions: HEK293 mu-opioid cells, Fluo-4 calcium fluorescence, at 10 µM; hits give high values
[16] = nonspecific potentiation of DAMGO calcium response – cell-based, HEK293 mu-opioid receptor line, counter-screen for TRPC4 allosteric potentiator project, confirmation (AID 449724;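 active = calcium signal rise more than 3 SD above the low-dose agonist control mean, in both duplicate plates and the primary screen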); conditions: HEK293 mu-opioid receptor cells, Fluo-4 calcium flux, at 10 µM, compound added before EC20 DAMGO stimulus; hits give high values

CN(C)CCCN(C(=O)c1ccc(S(=O)(=O)N2CCc3ccccc3C2)cc1)c1nc2ccc(F)cc2s1
inactive: outcome [1] | outcome [2] | outcome [3] | outcome [4] | outcome [5] | outcome [6] | outcome [7] | outcome [8] | outcome [9] | outcome [10] | outcome [11] | outcome [12] | outcome [13] | outcome [14] | outcome [15] | outcome [16]

Cc1ccc(-n2cc(CNC(C)c3cnn(C)c3)c(-c3ccc(F)cc3)n2)cc1 (stereo not given)
active: activation [1] 232% | activation [2] 103% | activation [10] 33% | activation [12] 5.72%
inactive: outcome [3] | outcome [4] | outcome [5] | outcome [6] | outcome [7] | outcome [8] | outcome [9] | outcome [11] | outcome [13] | outcome [14] | outcome [15] | outcome [16]

CC12CCCCN1CCCc1c2[nH]c2ccccc12 (stereo not given)
active: activation [10] 35% | activation [12] 8.77%
inactive: outcome [1] | outcome [2] | outcome [3] | outcome [4] | outcome [5] | outcome [6] | outcome [7] | outcome [8] | outcome [9] | outcome [11] | outcome [13] | outcome [14] | outcome [15] | outcome [16]

CC(C)(C)C(=O)/C=c1\s/c(=C\c2ccc(-c3ccc([N+](=O)[O-])cc3)o2)c(=O)n1CC(=O)NC(N)=O
active: activation [1] 63% | potentiation [4] 36% | activation [10] 534% | potentiation, percent of control [11] 436% | activation [12] 30% | potentiation [14] 14% | activation [15] 68.5% | activation [16] 1220%
inactive: outcome [2] | outcome [3] | outcome [5] | outcome [6] | outcome [7] | outcome [8] | outcome [9] | outcome [13]

O=C(NC1CCCN(Cc2ccc(Cl)cc2)C1)C1CCC1 (stereo not given)
inactive: outcome [3] | outcome [4] | outcome [5] | outcome [6] | outcome [7] | outcome [8] | outcome [9] | outcome [11] | outcome [13] | outcome [14] | outcome [15] | outcome [16]
active: activation [1] 120% | activation [2] 58% | activation [10] 47.5% | activation [12] 39.7%

COc1cc(OC)cc(C(=O)NC(=S)NNC(=O)Cc2cccs2)c1
inactive: outcome [2] | outcome [3] | outcome [4] | outcome [5] | outcome [6] | outcome [7] | outcome [8] | outcome [9] | outcome [10] | outcome [11] | outcome [13] | outcome [14] | outcome [16]
active: activation [1] 101% | activation [12] 58.2% | activation [15] 20.6%

Cc1ccccc1C(=O)NNC(=S)NC(=O)c1cccs1
active: activation [1] 139% | activation [12] 109% | activation [15] 30.1%
inactive: outcome [2] | outcome [3] | outcome [4] | outcome [5] | outcome [6] | outcome [7] | outcome [8] | outcome [9] | outcome [10] | outcome [11] | outcome [13] | outcome [14] | outcome [16]

CCCCN(CC)CCCNC(=O)c1csc2c1CCCCC2
inactive: outcome [2] | outcome [3] | outcome [4] | outcome [5] | outcome [6] | outcome [7] | outcome [8] | outcome [9] | outcome [11] | outcome [13] | outcome [14] | outcome [15] | outcome [16]
active: activation [1] 211% | activation [10] 66.5% | activation [12] 78.6%

CCOc1ccccc1N(CC(=O)N1CCOCC1)S(=O)(=O)c1ccc(SC)cc1
inactive: outcome [2] | outcome [3] | outcome [4] | outcome [5] | outcome [6] | outcome [7] | outcome [8] | outcome [9] | outcome [11] | outcome [13] | outcome [14] | outcome [16]
active: activation [1] 164% | activation [10] 89% | activation [12] 134% | activation [15] 111%

Cc1ccc(S(=O)(=O)/N=C2/NC(=O)/C(=C\c3cc(Br)cc(Br)c3O)S2)cc1
active: potentiation [4] 35% | activation [10] 447% | activation [12] 45.6% | potentiation [14] 9.14% | activation [15] 60.8% | activation [16] 600%
inactive: outcome [1] | outcome [2] | outcome [3] | outcome [5] | outcome [6] | outcome [7] | outcome [8] | outcome [9] | outcome [11] | outcome [13]

COc1ccc(CC(=O)NCC(c2ccc(OC)cc2)N(C)C)cc1 (stereo not given)
inactive: outcome [3] | outcome [4] | outcome [5] | outcome [6] | outcome [7] | outcome [8] | outcome [9] | outcome [11] | outcome [12] | outcome [13] | outcome [14] | outcome [15] | outcome [16]
active: activation [1] 200% | activation [2] 95% | activation [10] 46.5%

OCC1(CC2CCCCO2)CCN(Cc2ccccc2-c2ccco2)CC1 (stereo not given)
inactive: outcome [1] | outcome [2] | outcome [3] | outcome [4] | outcome [5] | outcome [6] | outcome [7] | outcome [8] | outcome [9] | outcome [10] | outcome [11] | outcome [12] | outcome [13] | outcome [14] | outcome [15] | outcome [16]

CC(C)(C)C(=O)NC(=S)NNC(=O)c1sc2ccccc2c1Cl
active: activation [1] 323% | activation [2] 96% | activation [10] 36.5% | activation [12] 148% | activation [15] 136%
inactive: outcome [3] | outcome [4] | outcome [5] | outcome [6] | outcome [7] | outcome [8] | outcome [9] | outcome [11] | outcome [13] | outcome [14] | outcome [16]

Cc1ccc(OCC(=O)N(C)CCc2ccccn2)cc1
active: activation [1] 133% | activation [12] 45.5%
inactive: outcome [2] | outcome [3] | outcome [4] | outcome [5] | outcome [6] | outcome [7] | outcome [8] | outcome [9] | outcome [10] | outcome [11] | outcome [13] | outcome [14] | outcome [15] | outcome [16]

COc1cccc(CN2CCNC(=O)C2CC(=O)N(C)CCc2ccccn2)c1 (stereo not given)
active: activation [1] 186% | activation [2] 92% | activation [12] 39%
inactive: outcome [3] | outcome [4] | outcome [5] | outcome [6] | outcome [7] | outcome [8] | outcome [9] | outcome [10] | outcome [11] | outcome [13] | outcome [14] | outcome [15] | outcome [16]
